For 11 targets, log2 fold change results are on record in the supplement of paper PMC12819154, “High-throughput peptide-centric local stability assay extends protein–ligand identification to membrane proteins, tissues and bacteria” (Nature Structural & Molecular Biology, 2025).

UniProt Q62120, sequence (Q62120 whole entry): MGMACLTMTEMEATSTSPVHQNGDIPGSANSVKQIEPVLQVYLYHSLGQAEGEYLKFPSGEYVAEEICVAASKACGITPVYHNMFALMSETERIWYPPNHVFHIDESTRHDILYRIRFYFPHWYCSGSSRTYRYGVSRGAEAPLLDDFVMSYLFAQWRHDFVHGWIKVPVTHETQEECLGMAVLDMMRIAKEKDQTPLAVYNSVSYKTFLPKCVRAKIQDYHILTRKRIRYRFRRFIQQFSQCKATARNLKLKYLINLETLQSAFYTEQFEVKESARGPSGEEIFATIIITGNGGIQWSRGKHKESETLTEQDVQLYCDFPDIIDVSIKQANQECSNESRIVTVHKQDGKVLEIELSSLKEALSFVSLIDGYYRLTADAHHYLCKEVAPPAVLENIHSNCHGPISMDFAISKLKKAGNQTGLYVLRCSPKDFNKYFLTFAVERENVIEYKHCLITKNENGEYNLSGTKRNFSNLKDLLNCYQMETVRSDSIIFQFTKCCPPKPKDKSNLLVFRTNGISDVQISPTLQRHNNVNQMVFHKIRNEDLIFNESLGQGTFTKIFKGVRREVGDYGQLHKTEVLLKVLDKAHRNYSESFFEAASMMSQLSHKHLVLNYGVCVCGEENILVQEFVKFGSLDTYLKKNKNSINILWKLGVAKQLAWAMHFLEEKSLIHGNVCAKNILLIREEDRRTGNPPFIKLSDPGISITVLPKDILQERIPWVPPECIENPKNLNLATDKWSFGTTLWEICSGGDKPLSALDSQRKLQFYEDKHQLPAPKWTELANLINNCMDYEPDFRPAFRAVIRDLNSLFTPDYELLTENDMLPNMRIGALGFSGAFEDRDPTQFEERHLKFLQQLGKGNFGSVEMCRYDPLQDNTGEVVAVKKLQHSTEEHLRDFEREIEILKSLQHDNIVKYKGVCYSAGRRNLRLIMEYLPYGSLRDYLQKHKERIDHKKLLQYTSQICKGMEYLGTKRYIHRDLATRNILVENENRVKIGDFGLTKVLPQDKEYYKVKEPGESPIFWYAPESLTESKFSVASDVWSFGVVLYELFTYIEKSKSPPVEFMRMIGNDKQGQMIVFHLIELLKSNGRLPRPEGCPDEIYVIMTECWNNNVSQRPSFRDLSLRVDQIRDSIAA
UniProt Q8C5L7, sequence (Q8C5L7 whole entry): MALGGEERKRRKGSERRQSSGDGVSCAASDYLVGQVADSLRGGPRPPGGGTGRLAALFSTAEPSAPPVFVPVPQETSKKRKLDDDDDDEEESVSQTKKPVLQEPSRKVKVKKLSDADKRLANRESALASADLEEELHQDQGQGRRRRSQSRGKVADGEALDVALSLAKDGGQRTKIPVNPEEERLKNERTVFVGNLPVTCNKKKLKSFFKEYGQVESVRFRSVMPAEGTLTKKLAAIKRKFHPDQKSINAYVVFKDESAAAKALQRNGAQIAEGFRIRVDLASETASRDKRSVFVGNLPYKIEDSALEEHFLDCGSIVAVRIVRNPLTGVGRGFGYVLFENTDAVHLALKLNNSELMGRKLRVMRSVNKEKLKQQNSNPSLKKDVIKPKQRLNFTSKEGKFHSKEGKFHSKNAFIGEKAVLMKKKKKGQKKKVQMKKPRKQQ
UniProt Q60932, sequence (Q60932 whole entry): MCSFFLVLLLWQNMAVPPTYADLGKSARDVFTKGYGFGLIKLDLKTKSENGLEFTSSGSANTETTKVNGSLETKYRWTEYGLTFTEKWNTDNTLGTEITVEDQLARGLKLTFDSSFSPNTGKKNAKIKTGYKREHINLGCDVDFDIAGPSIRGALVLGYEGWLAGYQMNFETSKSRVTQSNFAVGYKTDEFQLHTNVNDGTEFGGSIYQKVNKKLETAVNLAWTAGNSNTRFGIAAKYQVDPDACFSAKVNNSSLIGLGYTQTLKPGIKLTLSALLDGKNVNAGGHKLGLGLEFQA
UniProt Q9D6M3, sequence (Q9D6M3 whole entry): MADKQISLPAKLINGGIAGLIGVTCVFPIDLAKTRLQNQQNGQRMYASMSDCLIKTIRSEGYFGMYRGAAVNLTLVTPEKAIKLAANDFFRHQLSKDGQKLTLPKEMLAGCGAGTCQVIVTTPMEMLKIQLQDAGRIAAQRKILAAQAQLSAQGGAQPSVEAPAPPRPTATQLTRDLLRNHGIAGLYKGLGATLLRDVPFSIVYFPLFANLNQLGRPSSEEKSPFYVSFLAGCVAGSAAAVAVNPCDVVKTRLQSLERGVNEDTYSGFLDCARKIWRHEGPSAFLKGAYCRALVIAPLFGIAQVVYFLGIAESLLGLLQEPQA
UniProt O88455, sequence (O88455 whole entry): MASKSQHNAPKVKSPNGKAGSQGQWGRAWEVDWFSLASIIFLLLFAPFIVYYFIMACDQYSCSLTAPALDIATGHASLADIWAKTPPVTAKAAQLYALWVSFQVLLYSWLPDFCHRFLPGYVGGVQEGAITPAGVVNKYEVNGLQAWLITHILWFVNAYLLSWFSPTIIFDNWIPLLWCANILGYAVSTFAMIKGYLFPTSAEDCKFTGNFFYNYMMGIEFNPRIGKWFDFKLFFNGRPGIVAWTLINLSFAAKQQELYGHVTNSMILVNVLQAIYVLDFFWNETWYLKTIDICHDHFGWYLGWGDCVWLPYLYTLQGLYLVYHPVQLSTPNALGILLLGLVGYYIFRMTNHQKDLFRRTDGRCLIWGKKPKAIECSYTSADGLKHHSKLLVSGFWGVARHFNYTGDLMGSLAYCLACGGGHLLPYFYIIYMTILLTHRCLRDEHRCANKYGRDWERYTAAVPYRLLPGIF
UniProt P31938, sequence (P31938 whole entry): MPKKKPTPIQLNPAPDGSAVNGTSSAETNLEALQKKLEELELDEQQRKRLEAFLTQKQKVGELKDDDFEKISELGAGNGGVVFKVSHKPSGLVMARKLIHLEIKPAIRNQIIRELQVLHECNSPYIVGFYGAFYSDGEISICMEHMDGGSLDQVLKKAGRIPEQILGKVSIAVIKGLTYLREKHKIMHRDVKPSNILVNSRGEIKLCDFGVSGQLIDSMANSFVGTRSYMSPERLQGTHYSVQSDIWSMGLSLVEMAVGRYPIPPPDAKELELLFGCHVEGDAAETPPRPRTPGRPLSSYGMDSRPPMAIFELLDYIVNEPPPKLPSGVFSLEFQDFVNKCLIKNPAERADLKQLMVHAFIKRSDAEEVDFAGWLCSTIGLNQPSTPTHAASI
UniProt P19157, sequence (P19157 whole entry): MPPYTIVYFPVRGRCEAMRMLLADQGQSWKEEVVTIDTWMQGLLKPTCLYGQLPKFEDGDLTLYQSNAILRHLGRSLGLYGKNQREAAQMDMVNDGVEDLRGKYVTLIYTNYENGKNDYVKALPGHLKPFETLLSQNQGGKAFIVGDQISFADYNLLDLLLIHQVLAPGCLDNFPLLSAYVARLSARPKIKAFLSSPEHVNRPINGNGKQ
UniProt Q9JI11, sequence (Q9JI11 whole entry): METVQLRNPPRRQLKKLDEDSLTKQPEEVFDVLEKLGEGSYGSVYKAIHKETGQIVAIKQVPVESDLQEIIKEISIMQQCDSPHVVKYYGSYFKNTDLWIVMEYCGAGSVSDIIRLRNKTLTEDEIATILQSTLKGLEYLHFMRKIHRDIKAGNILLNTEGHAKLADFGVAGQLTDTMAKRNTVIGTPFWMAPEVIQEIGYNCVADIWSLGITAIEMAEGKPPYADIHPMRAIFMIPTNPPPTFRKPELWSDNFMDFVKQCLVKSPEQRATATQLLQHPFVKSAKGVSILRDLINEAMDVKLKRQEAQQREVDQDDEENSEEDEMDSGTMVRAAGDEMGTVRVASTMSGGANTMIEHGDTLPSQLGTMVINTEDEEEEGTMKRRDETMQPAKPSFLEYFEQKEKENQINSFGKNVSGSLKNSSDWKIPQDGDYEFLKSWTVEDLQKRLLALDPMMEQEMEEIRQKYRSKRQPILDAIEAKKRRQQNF

Compound in the assay: CN[C@@H]1C[C@H]2O[C@@](C)([C@@H]1OC)n1c3ccccc3c3c4c(c5c6ccccc6n2c5c31)C(=O)NC4 [staurosporine]
Kind of assay: log2 fold change of tryptic peptide abundance, ligand vs vehicle (limited proteolysis) (log2 ratio); higher = more trypsin-susceptible (destabilized). As to conditions: ligand concentration: 20 uM; sample: mouse liver crude lysate; replicate design: treated separately.
On to “UniProt P47754 (peptide sequence: TSVETALR, peptide start residue: 122)”, for which the log2 fold change is -0.836.
Turning to “UniProt P19253 (peptide sequence: LAHEVGWK, peptide start residue: 141)”, the log2 fold change is 0.254.
“UniProt O88455 (peptide sequence: LLVSGFWGVAR, peptide start residue: 390)”: the log2 fold change turned out to be 0.757.
In the case of “UniProt P31938 (peptide sequence: VSHKPSGLVMAR, peptide start residue: 85)”, the log2 fold change is -0.899.
As for “UniProt P19157 (peptide sequence: AFLSSPEHVNRPINGNGK, peptide start residue: 192)”, the log2 fold change is -0.521.
In the case of “UniProt Q9JI11 (peptide sequence: ATATQLLQHPFVK, peptide start residue: 270)” it was -3.07; in that of “UniProt Q8C5L7 (peptide sequence: NGAQIAEGFR, peptide start residue: 267)”, 0.659; in that of “UniProt P83510 (peptide sequence: NIATYYGAFIK, peptide start residue: 81)”, -0.608.
Take “UniProt Q62120 (peptide sequence: VLPQDKEYYK, peptide start residue: 1000)”: the log2 fold change was -1.02.
On to “UniProt Q60932 (peptide sequence: LTFDSSFSPNTGKK, peptide start residue: 110)”, for which the log2 fold change was -0.605.
With “UniProt Q9D6M3 (peptide sequence: LAANDFFR, peptide start residue: 84)”, the log2 fold change was found to be 0.616.
